For 91 molecules, inhibition results are on record in PubChem BioAssay AID588689 (Southern Research Specialized Biocontainment Screening …, 2011).

This assay deals with Genome polyprotein (Dengue virus type 2 (strain 16681-PDK53)) (UniProt P29991). In words: flavivirus cap methylation enzyme inhibition – biochemical, confirmation dose response, primary screen (AID 588689). To be noted: Dengue-2 NS5 methyltransferase capping enzyme assay, at 25 µM, stronger effect = higher value.
The mark [1] stands for this setting: measured here: pilot screen replicate inhibition.

As usually defined, the inhibition is the change of the read-out against control, counted positive when it falls.

Screen size: about 340,000 compounds; about 1,000 (0.29%) were called active. Rule as the data show it: inconclusive = inhibition above about 29% without an active follow-up result; inactive = below that. These entries were drawn from the full list. Measured potencies and affinities stand elsewhere.

Sequence of Genome polyprotein (Dengue virus type 2 (strain 16681-PDK53)) (P29991 whole entry, looked up): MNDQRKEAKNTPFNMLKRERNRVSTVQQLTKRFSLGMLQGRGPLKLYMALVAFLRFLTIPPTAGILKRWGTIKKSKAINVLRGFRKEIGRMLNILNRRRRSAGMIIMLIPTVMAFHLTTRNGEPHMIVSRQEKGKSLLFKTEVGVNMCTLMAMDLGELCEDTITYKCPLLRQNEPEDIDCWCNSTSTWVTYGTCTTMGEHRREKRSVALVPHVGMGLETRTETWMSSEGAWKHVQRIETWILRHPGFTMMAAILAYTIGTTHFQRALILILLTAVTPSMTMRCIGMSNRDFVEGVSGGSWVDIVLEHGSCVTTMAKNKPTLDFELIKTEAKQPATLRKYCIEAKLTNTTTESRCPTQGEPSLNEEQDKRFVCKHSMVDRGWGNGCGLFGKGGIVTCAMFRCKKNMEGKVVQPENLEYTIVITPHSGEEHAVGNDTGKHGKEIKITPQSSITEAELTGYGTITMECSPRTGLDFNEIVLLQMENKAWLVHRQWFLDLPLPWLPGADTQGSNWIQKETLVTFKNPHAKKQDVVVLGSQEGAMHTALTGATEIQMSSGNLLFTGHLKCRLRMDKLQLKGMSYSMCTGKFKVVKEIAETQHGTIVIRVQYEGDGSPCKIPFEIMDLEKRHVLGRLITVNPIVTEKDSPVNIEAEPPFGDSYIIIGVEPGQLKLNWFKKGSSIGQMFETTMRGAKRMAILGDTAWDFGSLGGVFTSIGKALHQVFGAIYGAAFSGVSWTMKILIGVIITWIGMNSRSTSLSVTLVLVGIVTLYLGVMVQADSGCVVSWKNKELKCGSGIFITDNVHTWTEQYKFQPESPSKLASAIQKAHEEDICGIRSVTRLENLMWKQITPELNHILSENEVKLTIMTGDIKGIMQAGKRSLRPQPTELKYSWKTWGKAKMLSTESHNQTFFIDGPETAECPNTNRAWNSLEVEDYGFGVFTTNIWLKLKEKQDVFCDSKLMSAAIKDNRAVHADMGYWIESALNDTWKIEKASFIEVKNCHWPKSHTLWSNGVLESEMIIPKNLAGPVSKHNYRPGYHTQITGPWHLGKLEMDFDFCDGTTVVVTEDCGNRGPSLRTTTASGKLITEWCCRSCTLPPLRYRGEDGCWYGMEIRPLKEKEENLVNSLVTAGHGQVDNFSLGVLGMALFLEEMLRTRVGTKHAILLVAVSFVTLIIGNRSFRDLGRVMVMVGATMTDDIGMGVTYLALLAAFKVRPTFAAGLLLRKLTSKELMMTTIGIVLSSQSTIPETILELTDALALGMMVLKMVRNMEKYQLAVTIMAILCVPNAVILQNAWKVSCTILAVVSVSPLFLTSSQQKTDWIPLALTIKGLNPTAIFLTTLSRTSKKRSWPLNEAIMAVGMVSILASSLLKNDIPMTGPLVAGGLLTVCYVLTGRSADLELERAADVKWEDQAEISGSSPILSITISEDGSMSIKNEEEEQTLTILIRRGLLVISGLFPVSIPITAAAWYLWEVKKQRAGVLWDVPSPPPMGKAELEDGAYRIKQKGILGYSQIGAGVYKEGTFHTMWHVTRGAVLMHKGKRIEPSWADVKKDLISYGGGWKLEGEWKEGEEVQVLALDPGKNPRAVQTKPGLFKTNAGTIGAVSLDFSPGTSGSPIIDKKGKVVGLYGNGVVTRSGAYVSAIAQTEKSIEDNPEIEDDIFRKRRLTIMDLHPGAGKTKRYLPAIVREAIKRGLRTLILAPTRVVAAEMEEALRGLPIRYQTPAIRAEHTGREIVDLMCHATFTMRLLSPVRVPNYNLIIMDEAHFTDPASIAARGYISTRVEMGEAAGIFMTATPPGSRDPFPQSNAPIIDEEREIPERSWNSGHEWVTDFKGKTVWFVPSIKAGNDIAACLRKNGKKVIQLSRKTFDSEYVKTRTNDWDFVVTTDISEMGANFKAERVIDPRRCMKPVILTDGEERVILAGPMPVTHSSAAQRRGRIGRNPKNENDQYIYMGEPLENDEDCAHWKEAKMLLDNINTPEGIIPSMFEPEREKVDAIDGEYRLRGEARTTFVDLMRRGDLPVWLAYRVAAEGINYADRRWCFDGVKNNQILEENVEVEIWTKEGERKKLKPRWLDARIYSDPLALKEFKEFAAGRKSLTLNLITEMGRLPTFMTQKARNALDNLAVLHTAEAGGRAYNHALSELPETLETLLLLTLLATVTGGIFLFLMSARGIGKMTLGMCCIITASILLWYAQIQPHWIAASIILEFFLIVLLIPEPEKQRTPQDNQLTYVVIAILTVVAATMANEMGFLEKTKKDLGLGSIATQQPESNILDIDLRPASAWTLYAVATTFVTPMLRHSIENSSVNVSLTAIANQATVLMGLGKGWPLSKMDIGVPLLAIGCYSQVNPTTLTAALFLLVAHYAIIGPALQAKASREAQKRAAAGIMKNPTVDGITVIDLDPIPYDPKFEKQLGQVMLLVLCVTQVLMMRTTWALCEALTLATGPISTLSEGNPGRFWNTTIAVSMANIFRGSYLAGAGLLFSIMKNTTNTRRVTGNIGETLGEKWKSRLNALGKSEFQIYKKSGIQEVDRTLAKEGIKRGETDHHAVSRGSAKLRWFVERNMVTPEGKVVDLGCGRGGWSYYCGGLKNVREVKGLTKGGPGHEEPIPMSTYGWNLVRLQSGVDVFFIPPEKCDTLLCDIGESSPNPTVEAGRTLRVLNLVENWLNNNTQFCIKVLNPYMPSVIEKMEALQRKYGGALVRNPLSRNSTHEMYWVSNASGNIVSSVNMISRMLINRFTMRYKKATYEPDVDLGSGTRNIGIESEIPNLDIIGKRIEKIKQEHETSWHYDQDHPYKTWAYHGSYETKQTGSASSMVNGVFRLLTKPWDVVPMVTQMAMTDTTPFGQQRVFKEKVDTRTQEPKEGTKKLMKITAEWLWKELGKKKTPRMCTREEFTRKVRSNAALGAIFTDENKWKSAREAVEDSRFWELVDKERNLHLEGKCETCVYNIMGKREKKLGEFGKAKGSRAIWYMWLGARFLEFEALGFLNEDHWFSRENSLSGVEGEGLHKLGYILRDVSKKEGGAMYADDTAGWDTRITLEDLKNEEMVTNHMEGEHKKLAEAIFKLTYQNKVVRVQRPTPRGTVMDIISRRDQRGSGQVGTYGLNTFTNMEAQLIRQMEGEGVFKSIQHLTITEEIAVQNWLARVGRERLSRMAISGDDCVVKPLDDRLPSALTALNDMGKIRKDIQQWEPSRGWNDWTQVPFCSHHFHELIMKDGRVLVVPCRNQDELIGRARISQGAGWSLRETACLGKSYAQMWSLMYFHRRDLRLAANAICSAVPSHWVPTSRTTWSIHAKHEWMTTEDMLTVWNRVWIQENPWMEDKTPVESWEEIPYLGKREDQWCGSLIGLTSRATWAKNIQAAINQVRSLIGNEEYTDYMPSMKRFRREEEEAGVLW

Regarding `COC(=O)c1c(C(=O)OC)c(-c2ccccc2)n2c1CCC2`, the inhibition is 1.6% (inactive).

As to `O=C(O)/C(=C\c1ccc(Cl)c([N+](=O)[O-])c1)c1ccc(S(=O)(=O)N2CCCC2)s1`, the inhibition was 0.37% (inactive).

Consider `O=C(O)/C(=C/c1ccc(Cl)c([N+](=O)[O-])c1)c1ccc(S(=O)(=O)N2CCCCC2)s1`, for which the inhibition was 15.9% (inactive).

For `O=C(CN1C(=O)C2CCCCC2C1=O)OCC(=O)c1ccc(Cl)s1` (stereo unspecified), the inhibition was -7.27% (inactive).

Regarding `O=S(=O)(c1ccc(=S)[nH]c1)N1CCOCC1`, the inhibition is -8.4% (inactive).

Take `COC(=O)c1cccc(NC(=O)C2CCCN2C(=O)c2cccs2)c1` (stereo unspecified): the inhibition was -0.73% (inactive).

For `Cc1cc(C(=O)N/N=C2/CC(C)CC(C)(C)C2)c(C)o1` (stereo unspecified), the inhibition is -5.92% (inactive).

As for `CC1(C)CC(=O)C2=C(C1)c1c(ccc3ccccc13)NC2c1ccc(C(=O)O)cc1` (stereo unspecified), the inhibition is 2.04% (inactive).

Take `CC1(C)CC(=O)C2=C(C1)c1c(ccc3ccccc13)NC2c1ccco1` (stereo unspecified): the inhibition was -4.19% (inactive).

On to `COc1ccc(S(=O)(=O)N2CCN(c3ccccc3OC)CC2)cc1C(=O)N1CCCCC1`, for which the inhibition was -9.14% (inactive).

Consider `O=C(COc1ccc(Br)cc1)NNC(=S)NC(=O)c1ccccc1[N+](=O)[O-]`, for which the inhibition is 10.8% (inactive).

Turning to `Cc1ccccc1OCC(=O)NNC(=S)NC(=O)c1ccccc1[N+](=O)[O-]`, the inhibition was -8.89% (inactive).

As for `Cc1ccsc1CN(C)Cc1nc(C2CC2)no1`, the inhibition was 1.78% (inactive).

For the molecule `CCOc1cccc(C=NNc2ccc(S(=O)(=O)Nc3ccccc3C(=O)O)cc2[N+](=O)[O-])c1O`, the inhibition is 9.55% (inactive).

Take `COc1ccccc1NS(=O)(=O)c1ccc(N/N=C/c2c(C)nn(-c3ccccc3)c2N2CCCC2)c([N+](=O)[O-])c1`: the inhibition is 0.96% (inactive).

Take `CCOc1ccc(C=NNc2ccc(S(=O)(=O)Nc3ccccc3C(=O)O)cc2[N+](=O)[O-])cc1OC`: the inhibition is 7.77% (inactive).

Turning to `CSc1ccc(C=NNc2ccc(S(=O)(=O)Nc3ccccc3C(=O)O)cc2[N+](=O)[O-])cc1`, the inhibition is 18.3% (inactive).

Consider `CCN(Cc1ccccc1)C(=O)c1ccc(C(=O)N(CC)Cc2ccccc2)cc1`, for which the inhibition was -1.55% (inactive).

`CCc1nc(SCc2ccccc2)n[nH]1`: the inhibition was 8.1% (inactive).

For the molecule `Cc1cc(C(F)(F)F)c(C#N)c(SCC(=O)NC(C)(C)C)n1`, the inhibition is -2.7% (inactive). Moreover, the inhibition under setting [1] was found to be 4.83%.

With `COc1cccc(O)c1CN1CCC(n2nccc2NC(=O)c2ccc3c(c2)OCO3)CC1`, the inhibition was -3.24% (inactive).

As for `CCCCSc1n[nH]c(N)n1`, the inhibition was -2.73% (inactive).

Turning to `COc1cccc(NC(=O)Cc2nnc(SCC(=O)NC3=NCCS3)n2C)c1`, the inhibition was -1.78% (inactive).

On to `CCOc1cc(C(=O)N2CCN=C2SC)cc(OCC)c1OCC`, for which the inhibition was -0.73% (inactive).

Consider `CCCCCCN1C[C@H](n2cc(C3CC3)nn2)[C@@H](O)C[C@@H]1c1ccc(C)cc1`, for which the inhibition is 0% (inactive).

As to `COc1ccc(NC2=NCCC(=O)N2Cc2cccs2)cc1`, the inhibition was 3.14% (inactive).

For `OCC(CO)(CO)N=Cc1c(O)ccc2ccccc12`, the inhibition was 24.8% (inactive).

With `CN(C)/N=C/c1c(O)ccc2ccccc12`, the inhibition was 10.4% (inactive).

In the case of `COc1ccc(NC(=O)/C=C/c2ccccc2)c([N+](=O)[O-])c1`, the inhibition is -2.2% (inactive).

For `CC(=O)N1c2ccccc2NC2=C(C(=O)CCC2)C1c1ccco1` (stereo unspecified), the inhibition is 9.11% (inactive).

`O/N=C/c1cc(Br)ccc1OCc1ccc(F)cc1`: the inhibition was -7.14% (inactive).

For the molecule `CCn1c(C)cc(/C=C2/SC(=S)N(CC(=O)O)C2=O)c1C`, the inhibition was -89.8% (inactive).

With `O=C(O)CCN1C(=O)/C(=C\c2ccc(OCc3ccccc3)c(OCc3ccccc3)c2)SC1=S`, the inhibition is 8.45% (inactive).

`Cn1cccc1/C=C1/SC(=S)N(CC(=O)O)C1=O`: the inhibition is 3.63% (inactive).

As to `Cn1cccc1/C=C1\SC(=S)N(CC(=O)O)C1=O`, the inhibition is -7.69% (inactive).

With `O=[N+]([O-])c1ccc(COc2ccc(Br)cc2CN2CCOCC2)cc1`, the inhibition was -3.16% (inactive).

As for `O=C1CCc2cc(S(=O)(=O)Nc3ccccc3)cc3c2N1CCC3`, the inhibition is -5.11% (inactive).

In the case of `CCOc1cccc(N2CCN(CCNC(=O)Nc3ccc(C)cc3)CC2)c1C`, the inhibition is -3.11% (inactive).

Take `CC(C)N(C(=O)[C@H]1C[C@H](CC(=O)NCc2ccco2)C(=O)N2CCc3c([nH]c4cc(CCC(=O)N(C)C)ccc34)[C@]12C)C(C)C`: the inhibition was -2.31% (inactive). Moreover, the inhibition under setting [1] came to 1.51%.

Regarding `Cc1ccc(-c2nnn(CC(=O)N(c3ccccc3F)C(C(=O)NC3CCCC3)c3ccncc3)n2)o1` (stereo unspecified), the inhibition is 5.7% (inactive).

With `COC(=O)c1cc(COC(=O)c2nc3nccc(C)n3n2)oc1C`, the inhibition is 0% (inactive).

As to `Clc1ccc(-c2csc(-c3ccno3)n2)cc1`, the inhibition is -5.36% (inactive).

For the molecule `O=[N+]([O-])c1ccc(NCCCN2CCOCC2)c([N+](=O)[O-])c1`, the inhibition was -5.47% (inactive).

As for `COc1ccc(CC(=O)Nc2ccc(S(=O)(=O)Nc3cc(OC)nc(OC)n3)cc2)cc1`, the inhibition was 23.3% (inactive).

Take `O=C(O)CCCC(=O)N1CCc2cc(S(=O)(=O)N3CCc4ccccc43)ccc21`: the inhibition was -4.13% (inactive).

Consider `O=C1CCCCC1(O)Cc1ccc2c(c1)OCO2` (stereo unspecified), for which the inhibition was -3.89% (inactive).

Turning to `O=c1cc(-c2ccccc2)oc2cccc(O)c12`, the inhibition is -5.07% (inactive).

Regarding `O=c1cc(-c2ccccc2)oc2cc(O)cc(O)c12`, the inhibition is -12.6% (inactive).

On to `CC(=O)c1cc2c(cc1NC(=O)Cc1ccsc1)OCO2`, for which the inhibition is -0.37% (inactive).

`O=C(C1CC(c2cccc(Br)c2)=NO1)N1CCc2ccccc2C1` (stereo unspecified): the inhibition is -3.92% (inactive).

Consider `Cc1cccc(OCCn2nc(C(=O)O)c3ccccc3c2=O)c1`, for which the inhibition is 2.68% (inactive).

Turning to `O=C(Nc1cccc2ccccc12)c1cccc([N+](=O)[O-])c1`, the inhibition is -4.08% (inactive).

`O=C(O)c1cccc([N+](=O)[O-])c1C(=O)Nc1cccc2ccccc12`: the inhibition was -2.72% (inactive).

Consider `COc1cc(CN=Cc2c(O)n(Cc3ccccc3)c(=S)[nH]c2=O)cc(OC)c1`, for which the inhibition was 10.8% (inactive).

For the molecule `COc1c(O)ccc(/C=N\NC(=O)c2ccc3c(c2)OCO3)c1[N+](=O)[O-]`, the inhibition is 12.7% (inactive).

`COc1c(O)ccc(/C=N/NC(=O)c2ccc3c(c2)OCCO3)c1[N+](=O)[O-]`: the inhibition is 2.38% (inactive).

On to `O=C(c1cc(-c2ccncc2)nc2ccc(Cl)cc12)N1CCN(C(=O)C2CCCO2)CC1` (stereo unspecified), for which the inhibition is -1.35% (inactive).

With `COC1=CC(=O)C=C(OC)C1=O`, the inhibition is -8.21% (inactive).

Turning to `CC/C=C\C/C=C\C/C=C\CCCCCCCC(=O)O`, the inhibition is 2.2% (inactive).

`CN(CC(=O)Nc1ccccc1Cl)C(=O)CSc1nnc(-c2ccco2)o1`: the inhibition was -1.47% (inactive).

`CN1CCN(NC(=O)c2cc(S(=O)(=O)N3CCOCC3)c(Cl)cc2Cl)CC1`: the inhibition was 1.45% (inactive).

On to `O=C(NC(C(=O)c1ccccc1)N1CCOCC1)c1cccs1` (stereo unspecified), for which the inhibition was -6.21% (inactive).

Consider `CCCCN1C(=O)N(CCc2ccc(F)cc2)S(=O)(=O)c2cc(C(F)(F)F)ccc21`, for which the inhibition was -0.33% (inactive). Further, the inhibition under setting [1] is 1.51%.

In the case of `COc1ccc2nc3ccccc3nc2c1N`, the inhibition is 40.2% (inactive).

With `Cc1cccc2nc3ccccc3nc12`, the inhibition was -0.76% (inactive).

Consider `NC(=O)c1ccc(=O)n(Cc2ccc(F)c(F)c2)c1`, for which the inhibition was -1.31% (inactive).

With `Cc1cc(C(c2ccc(O)cc2)c2cc(C)c(O)cc2C)c(C)cc1O`, the inhibition was -0.79% (inactive).

In the case of `Cc1ccc(N)cc1O`, the inhibition was -2.91% (inactive).

In the case of `Cc1ccc(CNC(=O)C(C(=O)NCc2ccc(C)o2)c2ncc(C(F)(F)F)cc2Cl)o1`, the inhibition is -13.8% (inactive).

For the molecule `COc1ccc(Br)cc1/C=C/C(=O)NC(=S)Nc1ccc(CN2CCOCC2)cc1`, the inhibition is -10.4% (inactive).

In the case of `COc1ccc(Br)cc1C(=O)NC(=S)Nc1ccc(Cl)c(C(=O)O)c1`, the inhibition was 4.69% (inactive).

Turning to `c1ccc(NN=C2c3ccccc3-c3ccccc32)cc1`, the inhibition was -1.94% (inactive).

For `CC1(C)OC(=O)C(=NNc2ccccc2)C(=O)O1`, the inhibition is -0.73% (inactive).

As to `COc1ccc(N(C)C(=O)c2ccc3c(c2)nnn3C)cc1`, the inhibition is -4.51% (inactive).

As to `O=C(CN1CCOCC1)Nc1ccccc1NC(=O)C1CCN(c2ncccn2)CC1`, the inhibition is -11.3% (inactive).

Consider `COC(=O)[C@@]1(Cc2ccccc2)[C@H]2C(=O)N(C)C(=O)[C@H]2[C@H]2CN=C(SCc3ccc(C)cc3)N21`, for which the inhibition was 1.99% (inactive). Moreover, under setting [1], the inhibition is 0.61%.

`Cc1csc(/C(=N/OC(=O)c2ccco2)C(N)=O)n1`: the inhibition was -32.5% (inactive).

Turning to `N/C(=N\OC(=O)c1ccco1)c1ccc(Br)cc1`, the inhibition is -5.29% (inactive).

Turning to `O=C(CCCOc1cccc(Br)c1)NCCOc1ccccc1`, the inhibition is -4.07% (inactive).

Take `Cn1c(=O)c2sccc2n(CC(=O)NCCC2=CCCCC2)c1=O`: the inhibition was -7.27% (inactive).

On to `CCN(CC)Cc1nc2c(c(=O)[nH]1)C1(CCCCC1)Cc1ccccc1-2`, for which the inhibition was -5.55% (inactive).

With `COc1ccc(NC(=O)/C(C#N)=C/c2ccc(-c3ccc(Cl)c(C(=O)O)c3)o2)cc1`, the inhibition is 3.44% (inactive).

On to `O=C1NN(c2cccc(Br)c2)C(=O)/C1=C/c1ccc(-c2cc([N+](=O)[O-])ccc2O)o1`, for which the inhibition is 70.1% (inactive).

Take `COC(=O)c1ccc(N2NC(=O)/C(=C/c3ccc(OC)c(OC)c3)C2=O)cc1`: the inhibition was 34.3% (inactive).

With `COC(=O)c1ccc(N2NC(=O)/C(=C/c3cc(OC)c(O)c(OC)c3)C2=O)cc1`, the inhibition is -24.8% (inactive).

As to `O=Cc1ccc(-c2ccccc2C(=O)O)o1`, the inhibition was -2.22% (inactive).

`Cc1nnc(NC(=O)c2ccc3c(c2)OCO3)s1`: the inhibition is 8.19% (inactive).

As to `Cc1noc(C)c1CSCC(=O)Nc1nc2ccc(S(C)(=O)=O)cc2s1`, the inhibition was -2.95% (inactive).

On to `N#CCC(=O)N/N=C/c1ccc(OS(=O)(=O)c2ccccc2)cc1`, for which the inhibition is -3.76% (inactive). Under setting [1], the inhibition is -2.42%.

In the case of `COC(=O)Cn1c(CCS(=O)(=O)c2ccc(Cl)cc2)nc2ccccc21`, the inhibition is -5.46% (inactive).

Turning to `Cc1ccc(-c2cnc3ccccc3n2)cc1C`, the inhibition was -6.51% (inactive).
